Sfp inh: Sfp phosphopantetheinyl transferase inhibition. hit rate 3.5% among 310,000. Biochemical Sfp PPTase activity, qHTS. Potency, µM, for inactives: largest response in the series, negative = inhibition, hits mostly inhibitors. AID 1490. Q9F4F7;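 also: the enzyme is Sfp with the accession as filed and its product quenches rhodamine fluorescence; 0% = enzyme reaction without inhibitor and -100% = no enzyme wells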
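Reaction rates are the 30-min fluorescence difference (ex 525, em 598 nm) in wells containing 15 nM Sfp, 5 uM rhodamine-CoA and 12.5 uM BHQ-2-YbbR at pH 7.6 with 10 mM MgCl2.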
G9a block: inhibitors of human histone lysine methyltransferase G9a; Q96KQ7; G9a H3K9 monomethylation, AlphaScreen, 2 h; Potency, µM (doses to about 102 µM), without a hit: top-dose activity, negative = inhibition, usual class: inhibitors; hit rate 8.8% among 350,000; also: % is scaled to controls: 0 for no effect and ±100 for the full control effect; nearly all actives have a fitted effect of over 75% in size
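AlphaScreen read-out: biotin-H3K9 peptide (500 nM) methylation by 20 nM enzyme with 20 uM SAM, 2 h at room temperature after 15 min compound preincubation; anti-monomethyl H3K9 antibody plus donor/acceptor beads, 10 min dark.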
JMJD2A Tudor: inhibitors of human JMJD2A Tudor domain; O75164; AlphaScreen JMJD2A-Tudor / H3K4me3 peptide binding; Potency, µM (highest dose often 114 µM), without a hit: at the highest dose activity change, negative = inhibition, actives largely listed as inhibitors; hit rate 4.4% among 390,000; also: % is scaled to controls: 0 for no effect and ±100 for the full control effect; nearly all actives have a fitted effect of over 50% in size
L3MBTL1 inh: inhibitors of human L3MBTL1 | Q9Y468 | AlphaScreen L3MBTL1–H3K9me1 peptide binding | Potency, µM (titrated, usually from 57.1 µM), inactives show top-dose activity, negative = inhibition, actives largely listed as inhibitors | hit rate 0.66% among 230,000; also: % is scaled to controls: 0 for no effect and ±100 for the full control effect; nearly all actives have a fitted effect of over 60% in size
Target sequence (Q9Y468 whole entry, looked up): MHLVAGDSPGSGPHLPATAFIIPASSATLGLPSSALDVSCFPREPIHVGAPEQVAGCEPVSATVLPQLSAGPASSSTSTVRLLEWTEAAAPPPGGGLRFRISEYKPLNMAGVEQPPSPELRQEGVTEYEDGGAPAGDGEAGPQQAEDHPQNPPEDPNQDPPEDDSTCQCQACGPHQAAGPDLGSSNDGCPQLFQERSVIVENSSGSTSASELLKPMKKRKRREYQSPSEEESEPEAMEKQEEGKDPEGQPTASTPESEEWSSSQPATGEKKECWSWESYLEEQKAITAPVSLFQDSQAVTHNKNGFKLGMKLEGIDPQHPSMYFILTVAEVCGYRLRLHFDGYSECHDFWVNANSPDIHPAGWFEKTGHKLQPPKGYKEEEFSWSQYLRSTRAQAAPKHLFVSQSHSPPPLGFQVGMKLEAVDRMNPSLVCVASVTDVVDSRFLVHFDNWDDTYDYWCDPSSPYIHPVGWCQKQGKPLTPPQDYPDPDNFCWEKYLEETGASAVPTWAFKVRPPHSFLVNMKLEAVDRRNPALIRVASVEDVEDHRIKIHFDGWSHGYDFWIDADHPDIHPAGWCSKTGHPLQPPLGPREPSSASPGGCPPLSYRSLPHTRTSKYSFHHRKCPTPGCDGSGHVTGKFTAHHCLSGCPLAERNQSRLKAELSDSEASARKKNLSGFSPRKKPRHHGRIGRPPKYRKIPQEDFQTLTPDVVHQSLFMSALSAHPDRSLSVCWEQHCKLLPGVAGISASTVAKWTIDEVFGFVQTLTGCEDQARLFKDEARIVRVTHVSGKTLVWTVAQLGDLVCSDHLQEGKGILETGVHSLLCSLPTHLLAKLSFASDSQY
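AlphaScreen proximity signal between nickel-chelate acceptor and streptavidin donor beads (final 10 ug/mL) reports binding of 50 nM L3MBTL1 to 75 nM biotin-H3 K9me1 peptide; complex incubated with compounds 30 min at room temperature; cefsulodin titration as control.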
BAZ2B inh: inhibitors of human BAZ2B bromodomain; Q9UIF8; AlphaScreen BAZ2B-H3K14Ac peptide displacement; Potency, µM (top dose mostly 114 µM), inactives show top-dose activity change, negative = inhibition, most hits filed as inhibitors; hit rate 4.4% among 360,000; AID 504333; also: % is scaled to controls: 0 for no effect and ±100 for the full control effect; nearly all actives have a fitted effect of over 60% in size
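BAZ2B 50 nM plus b-H3(5-23)K14Ac 50 nM, PBS pH 7.4/0.01% Tween-20, 30 min RT; compound added (max 110 uM), 30 min RT; streptavidin donor/Ni-chelate acceptor beads 10 ug/mL final, 20 min dark; AlphaScreen read.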
HP1b chromo inh: HP1-beta chromodomain-methylated histone interaction inhibition | P83916 | AlphaScreen HP1-beta / biotin-H3K9me3 peptide binding | Potency, µM (doses to about 114 µM), for the others: at the top dose activity change, negative = inhibition, actives largely listed as inhibitors | hit rate 0.56% among 390,000 | AID 540317; also: nearly all actives have a fitted effect of over 70% in size
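HP1-beta protein (50 nM final) preincubated 30 min at room temperature with biotinylated H3(1-18)K9me3 peptide (50 nM) in PBS pH 7.4, 0.01% Tween-20, then compound added for 30 min. AlphaScreen streptavidin donor/nickel chelate acceptor beads (10 ug/mL final), 30 min dark, luminescence read.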
* marks the source's active call; other numbers are inactive results; ? = inconclusive; . = no result given; ! = not active in a repeat; [ ] = another dose, or the depositor's remark. Most compounds without a hit are left out; they make up all but 12% or so of the library. Calls follow the shape of the dose curve; as a rule, active = well fitted curve in the direction sought with a large enough effect; inconclusive = small, poorly fitted or top-dose-only effect, or another doubt; inactive = no such curve, though single readings can be large; an effect the other way counts as inactive or inconclusive. Potency is read from the fitted curve at half-maximal effect.

SMILES	Sfp inh	G9a block	JMJD2A Tudor	L3MBTL1 inh	BAZ2B inh	HP1b chromo inh
CC1(C)CC(=O)C(C(c2ccncc2)C2C(=O)CC(C)(C)CC2=O)C(=O)C1	4%	50µM*	-8%	2%	-31%	82%
COc1ccc(N2CCN(C(CNC(=O)c3ccco3)c3ccco3)CC2)cc1 (centres undefined)	.	28µM*	-19%	-5%	-8%	-15%
NC(C(=O)O)c1cc(O)c(Cl)c(O)c1 (centres undefined)	23%	21%[59 µM]	.	.	.	.
O=c1[nH]cnc2cc(Cl)ccc12	11%	50µM*	8%[11.4 µM]	-7%	1%	57%
Oc1ccc(F)c2cccnc12	5%	-4%[59 µM]	10µM*	?	16µM*	-18%
O=C(OCC(=O)c1ccc(Cl)s1)c1ccccn1	-6%	-10%[59 µM]	32µM*	?	56µM*	17%
COc1ccc(/C(C)=N/NC(=O)CNC(=O)/C=C\c2ccco2)cc1	0%	-29%	?	.	79µM*	-7%
O=C(c1cc(C(F)(F)F)cc(C(F)(F)F)c1)N1CCC2(CC1)CCN(c1ccccn1)CC2	24%	-3%[12.7 µM]	.	.	.	.
CCCCn1c(N)c(N(CC(C)C)C(=O)c2cc(Cl)nc3ccccc23)c(=O)[nH]c1=O	.	-46%	-12%	3%	10%	21%
COc1ccc(C(=O)Nc2nc3n(n2)C(c2ccc(Cl)cc2)C=C(c2ccccc2)N3)cc1OC (centres undefined)	.	?	56µM*	.	28µM*	26%
CCCN(C(=O)c1cc2ccc3cccnc3c2[nH]1)c1ccc(F)cc1	.	?	-16%	.	0%[57.1 µM]	7%
O=C(O)CSc1nnc(CNc2ccc(Cl)cc2)n1Cc1ccccc1	23%	-33%[2.33 µM]	79µM*	.	?	-2%
C/C(=N\N=C1\NC(=O)C(CC(=O)NCc2ccccc2)S1)C(C)C (centres undefined)	16%	18%	0%	1%	-16%	24%
CC(C)C1Nc2ccc(C(=O)NC3CCCCC3)cc2NC1=O (centres undefined)	3%	-6%	0%	.	-11%	40%
CC(C)=C1C2C=CC1C1C(=O)N(c3ccc4c(c3)OCO4)C(=O)C21 (centres undefined)	?	10µM*	-14%	10%	-5%	55%
N=c1c2c(ncn1CCN1CCOCC1)Oc1ccc3ccccc3c1C2c1ccccc1 (centres undefined)	-6%	?	-18%	.	-37%	25%
S=c1[nH]nc(-c2ccncc2)n1Cc1ccco1	14µM*	1µM*	7.9µM*	-5%[11.4 µM]	-5%	15%
C#CCOCCOCCOCCNc1nc(N2CCN(C(=O)[C@H]([C@@H](C)O)n3cc(CCCCN)nn3)CC2)nc(N2CCN(C(=O)[C@H]([C@@H](C)CC)n3cc(CCCN=C(N)N)nn3)CC2)n1	0%	50µM*	-28%	-4%	?	19%
COc1cccc(-c2nnc3n2N=C(c2c(OC)cccc2OC)CS3)c1OC	4%	.	-8%	.	.	.
O=C1CNC(=O)/C1=C\N1CCN(C(c2ccccc2)c2ccccc2)CC1	-7%	45µM*	-18%	1%	-31%	78%
CCCCCNc1nc(N2CCCC2)c2c(c1C#N)CCN(C)C2	-3%	50µM*	56µM*	-2%	?	-39%
CC(=O)N1CCOc2cc(S(=O)(=O)NCc3ccc(C)cc3)c(Cl)cc21	.	5%[59 µM]	-21%	.	-2%	7%
O=C1ON=C(c2ccc(Cl)c([N+](=O)[O-])c2)/C1=C/c1cccc([N+](=O)[O-])c1O	.	?	20µM*	-7%	6%	7%
CCC(C)N(C(=O)Cn1cnc2c1c(=O)n(C)c(=O)n2C)C1CCS(=O)(=O)C1 (centres undefined)	.	-48%	-14%	6%	-6%	0%
CCOc1ccccc1C(=O)N(Cc1cc(OC)c(OC)c(OC)c1)c1ccccn1	.	0%[59 µM]	-8%	.	-2%	36%
SMILES	Sfp inh	G9a block	JMJD2A Tudor	L3MBTL1 inh	BAZ2B inh	HP1b chromo inh
CC(=O)Nc1ccc(-c2csc(Nc3ncccn3)n2)cc1	15%	4%	2%	1%	-16%	45%
C/C(=N\NC(=O)c1ccc(OC2CCCC2)cc1)c1ccc(O)cc1	17%	0%	-3%	.	-39%	24%
CC(C)=NNc1nc(-c2ccc([N+](=O)[O-])cc2)cs1	-22%	?	-31%	-19%	-28%	8%
Cc1cc(C)c2c(CC(=O)N(Cc3ccc(N(C)C)cc3)Cc3ccco3)coc2c1	.	11µM*	13µM*	.	10µM*	?
CCOC(=O)C1=C(CS(=O)(=O)c2ccc(F)cc2)NC(=O)NC1c1ccc(O)c(O)c1 (centres undefined)	-8%	14µM*	-30%	.	-34%	-21%
O=C(CN1CCC(NC(=O)C2CC2)CC1)Nc1cccc(F)c1	14%	8%	-11%	.	2%	23%
CCCCC(=O)NC(=S)Nc1cccc(NC(=O)CC)c1	-10%	41%[0.0925 µM]	-21%	6%	3%	16%
Cn1cnnc1Sc1ccc(/C=C(\CCC(=O)O)c2nc3ccccc3s2)cc1[N+](=O)[O-]	-14%	?	-13%	-8%	?	-1%
O=C(NC1CCCC1)c1ccc2c(=O)n(Cc3ccccc3)c(SCc3cccc(F)c3)nc2c1	.	21%[59 µM]	5%	.	7%	11%[57 µM]
Cc1cc(C)c(C(=O)OCC(=O)Nc2cccc(S(=O)(=O)N3CCCCC3)c2)c(C)c1	.	-9%[2.33 µM]	-18%	-4%	1%	16%
Cc1cc(=O)[nH]c(N/N=C/c2cccs2)n1	-11%	-22%[59 µM]	?	15%	2%	28%
CCCCCCCCN=C1NC(=O)CS1	-17%	22µM*	-10%	-5%	6%	-6%
Oc1c(Cl)cc(Cl)c2cccnc12	-21%	40µM*	28µM*	.	.	-5%
CC(=O)/C(=C\c1ccccc1)CC(=O)O	23%	.	.	.	.	.
COc1ccc(/C=N/N2CCN(c3ccccc3OC)CC2)cc1Br	-8%	3%[0.501 µM]	?	1%[2.29 µM]	40µM*	-13%
CCCSC1=C(C#N)C(c2cccs2)CC(=O)N1 (centres undefined)	25µM*	?	-10%	-3%	-21%	-13%
CC(=O)c1sc(NCc2ccc(C)cc2)nc1C	1%	56µM*	-24%	.	-22%	24%
O=S(=O)(c1cc(F)ccc1F)N1CCN(C2CCCCC2)CC1	11%	13%	-22%	.	-15%	1%
CCOc1ccc(N2C(=O)CC(Sc3nc4ccc(OCC)cc4s3)C2=O)cc1 (centres undefined)	.	.	-8%	.	.	70%

Screening results deposited in PubChem BioAssay by National Center for Advancing Translational Sciences (NCATS).
